Measured values published in ChEMBL document CHEMBL1157539, “Thousands of chemical starting points for antimalarial lead identification” (Nature, 2010).

test system: Plasmodium falciparum; experiment: GSK_TCMDC: Inhibition of Plasmodium falciparum 3D7 in whole red blood cells, using parasite LDH activity as an index of growth. Test compounds present at 2uM; type: functional

SMILES | Inhibition
COc1cc2nc(Nc3ccc(Oc4ccccc4)cc3)nc(Nc3ccc(Oc4ccccc4)cc3)c2cc1OC | 95%
CS(=O)(=O)CCNCc1cccc(-c2ccc3c(Nc4cc(O)c(Cl)cc4F)ccnc3c2)c1 | 100%
c1ccc(C23NC(=Nc4nc5ccccc5[nH]4)NC2(c2ccccc2)NC(=Nc2nc4ccccc4[nH]2)N3)cc1 (configuration not stated) | 97%
COCCN1CCC(NCC(C)(C)c2nc(-c3ccc(Cl)c(O)c3)c(-c3ccncc3)[nH]2)CC1.Cl | 100%
CCOc1cc(C(=O)N[C@@H](Cc2ccccc2)[C@H](O)CNCc2cc(OC)cc(OC)c2)cc(N2CCCCS2(=O)=O)c1.Cl | 100%
CCC[C@@H]([C@@H](CC(C)C)C(=O)N[C@@H](CCCCNC(=O)c1cccc(OC)c1)C(=O)Nc1nccs1)N(O)C=O | 100%
CCCc1cc(=O)oc2cc(OC)c(C(=O)CC(C)C)c(OC)c12 | 81%
NC(=O)c1c(Cl)nc2ccccc2c1Cl | 91%
CCN(CCCN1CCCCC1)c1cc(C)nc(Nc2ccc3c(c2)CCC3)n1.O=C(O)C(F)(F)F | 100%
OCCN1CCN(c2ccc(Nc3ccnc4cc5ccccc5cc34)cc2)CC1 | 100%
O=C(NCc1ccccn1)C(c1cc2ccccc2o1)N1CCN(C(c2ccccc2)c2ccccc2)CC1 (configuration not stated) | 95%
O=C(NCC(CCCN1CCC(c2c[nH]c3ccccc23)CC1)c1ccccc1)Nc1ccc(Cl)c(Cl)c1 (configuration not stated) | 100%
Cc1cc(N/N=C/c2ccccc2[N+](=O)[O-])c2cc(C(F)(F)F)ccc2n1 | 97%
CC(C)(C)c1cc(Cn2ccnc2)cc(C(C)(C)C)c1O | 85%
Cc1ccccc1C1CCN(C2CCC(NC(=O)/C=C/c3ccc(F)cc3)CC2)CC1 (configuration not stated) | 87%
COc1ccc2nccc(N3CCC(CCNCc4cc5c(cn4)OCCO5)CC3)c2c1.Cl | 100%
COc1cccc(Cc2cnc3nc(N)nc(N)c3c2C)c1 | 94%
COc1cc2nc(NCC3CCCCC3)nc(NCc3ccccc3)c2cc1OC | 100%
CCNc1cc(C(=O)N[C@@H](Cc2ccccc2)[C@H](O)CNCCc2ccccc2)cc(N2CCCC2=O)c1.O=C(O)C(F)(F)F | 92%
CCCCCn1c(Sc2ccc(C#N)c([N+](=O)[O-])c2)nnc1-c1ccccc1 | 93%
Cc1ccccc1C1CCN(C2CCC(NC(=O)/C=C/c3ccc(OC(F)(F)F)cc3)CC2)CC1 (configuration not stated) | 100%
O=C(NCCCCN1CCN(c2cccc(Cl)c2Cl)CC1)c1ccc2c(c1)CCN(C1CCC1)CC2 | 95%
CCN1CCN(c2cc(C)c3cc(NC(=O)c4cccc([N+](=O)[O-])c4)ccc3n2)CC1 | 99%
COc1ccc2nccc([C@@H](O)CN3CCC(NCc4ccc5c(c4)nnn5C(C)C)CC3)c2c1.O=C(O)C(=O)O | 100%
Cc1ccc(Nc2ccnc3cc(-c4nccs4)ccc23)cc1C(O)c1ccccc1.Cl (configuration not stated) | 85%
O=C(O)C(F)(F)F.OCCN1CCN(Cc2ccc(-c3ccc(-c4nc5ccccc5[nH]4)cc3)cc2)CC1 | 100%
O=C(/C=C/c1ccc(Cl)c(Cl)c1)NCCCCCN1CCC(c2cn[nH]c2-c2ccccc2)CC1 | 85%

test system: Plasmodium falciparum; experiment: GSK_TCMDC: Inhibition of Plasmodium falciparum Dd2 in whole red blood cells, using parasite LDH activity as an index of growth. Test compounds present at 2uM; type: functional

SMILES | Inhibition
CC(=O)Nc1cccc(Nc2nccc(-c3c(-c4cccc(NC(=O)c5c(F)cccc5F)c4)nn4ncccc34)n2)c1 | 51%
N=C(N)NN=CC(=O)Nc1ccc(Cl)c(C(F)(F)F)c1 | 0%
CC(C)C[C@H](NC(=O)c1ccc(OCCN2CCOCC2)cc1)C(=O)N[C@H](/C=N/N1CC(=O)NC1=O)CCc1ccccc1 | 67%
Cc1ccccc1CN1CCCN(Cc2ccc(C(=O)Nc3ccc(C(C)(C)C)cc3)cc2)CC1.O=C(O)C(F)(F)F | 5%
Cc1ccccc1C1CCN(C2CCC(NC(=O)/C=C/c3ccc(C#N)cc3)CC2)CC1 (configuration not stated) | 13%
CN(CCCNc1ccc(C(=O)Nc2ccc(C(F)(F)F)cc2)cc1[N+](=O)[O-])Cc1ccccc1 | 48%
CC(=O)Nc1ccc(S(=O)(=O)Nc2ccc(Nc3nc(C)cc(N4CCCCC4)n3)cc2)cc1 | 54%
CS(=O)(=O)Cc1ccc(Nc2nccc(-c3c(-c4cccc(C(=O)Nc5c(F)cccc5F)c4)nn4ccccc34)n2)cc1 | 92%
FC(F)(F)c1ccc(Nc2nnnc3ccccc23)cc1 | 82%
O=C(Nc1cccc(CN2CCCN(Cc3ccc(O)cc3)CC2)c1)c1cccc(C(F)(F)F)c1.O=C(O)C(F)(F)F | 71%
Cc1cccc2nc(C(=O)Nc3nc(CN4CCC(C)CC4)cs3)cn12 | 80%
COc1cc(Nc2ccnc3cc(-c4ccccn4)ccc23)cc(OC)c1OC.Cl | 0%
COc1cccc(Nc2nccc(-c3c(-c4cccc(NC(=O)c5c(F)cccc5F)c4)nn4ccccc34)n2)c1 | 98%
COc1cc2nc(Nc3ccc(Oc4ccccc4)cc3)nc(Nc3ccc(Oc4ccccc4)cc3)c2cc1OC | 45%
CS(=O)(=O)CCNCc1cccc(-c2ccc3c(Nc4cc(O)c(Cl)cc4F)ccnc3c2)c1 | 100%
c1ccc(C23NC(=Nc4nc5ccccc5[nH]4)NC2(c2ccccc2)NC(=Nc2nc4ccccc4[nH]2)N3)cc1 (configuration not stated) | 89%
COCCN1CCC(NCC(C)(C)c2nc(-c3ccc(Cl)c(O)c3)c(-c3ccncc3)[nH]2)CC1.Cl | 47%
CCOc1cc(C(=O)N[C@@H](Cc2ccccc2)[C@H](O)CNCc2cc(OC)cc(OC)c2)cc(N2CCCCS2(=O)=O)c1.Cl | 98%
CCC[C@@H]([C@@H](CC(C)C)C(=O)N[C@@H](CCCCNC(=O)c1cccc(OC)c1)C(=O)Nc1nccs1)N(O)C=O | 99%
CCCc1cc(=O)oc2cc(OC)c(C(=O)CC(C)C)c(OC)c12 | 67%

SMILES | Inhibition
NC(=O)c1c(Cl)nc2ccccc2c1Cl | 0%
CCN(CCCN1CCCCC1)c1cc(C)nc(Nc2ccc3c(c2)CCC3)n1.O=C(O)C(F)(F)F | 93%
OCCN1CCN(c2ccc(Nc3ccnc4cc5ccccc5cc34)cc2)CC1 | 100%
O=C(NCc1ccccn1)C(c1cc2ccccc2o1)N1CCN(C(c2ccccc2)c2ccccc2)CC1 (configuration not stated) | 68%
O=C(NCC(CCCN1CCC(c2c[nH]c3ccccc23)CC1)c1ccccc1)Nc1ccc(Cl)c(Cl)c1 (configuration not stated) | 64%
Cc1cc(N/N=C/c2ccccc2[N+](=O)[O-])c2cc(C(F)(F)F)ccc2n1 | 39%
CC(C)(C)c1cc(Cn2ccnc2)cc(C(C)(C)C)c1O | 3%
Cc1ccccc1C1CCN(C2CCC(NC(=O)/C=C/c3ccc(F)cc3)CC2)CC1 (configuration not stated) | 30%
COc1ccc2nccc(N3CCC(CCNCc4cc5c(cn4)OCCO5)CC3)c2c1.Cl | 99%
COc1cccc(Cc2cnc3nc(N)nc(N)c3c2C)c1 | 76%
COc1cc2nc(NCC3CCCCC3)nc(NCc3ccccc3)c2cc1OC | 100%
CCNc1cc(C(=O)N[C@@H](Cc2ccccc2)[C@H](O)CNCCc2ccccc2)cc(N2CCCC2=O)c1.O=C(O)C(F)(F)F | 46%
CCCCCn1c(Sc2ccc(C#N)c([N+](=O)[O-])c2)nnc1-c1ccccc1 | 15%
Cc1ccccc1C1CCN(C2CCC(NC(=O)/C=C/c3ccc(OC(F)(F)F)cc3)CC2)CC1 (configuration not stated) | 67%
O=C(NCCCCN1CCN(c2cccc(Cl)c2Cl)CC1)c1ccc2c(c1)CCN(C1CCC1)CC2 | 31%
CCN1CCN(c2cc(C)c3cc(NC(=O)c4cccc([N+](=O)[O-])c4)ccc3n2)CC1 | 73%
COc1ccc2nccc([C@@H](O)CN3CCC(NCc4ccc5c(c4)nnn5C(C)C)CC3)c2c1.O=C(O)C(=O)O | 40%
Cc1ccc(Nc2ccnc3cc(-c4nccs4)ccc23)cc1C(O)c1ccccc1.Cl (configuration not stated) | 83%
O=C(O)C(F)(F)F.OCCN1CCN(Cc2ccc(-c3ccc(-c4nc5ccccc5[nH]4)cc3)cc2)CC1 | 58%
O=C(/C=C/c1ccc(Cl)c(Cl)c1)NCCCCCN1CCC(c2cn[nH]c2-c2ccccc2)CC1 | 0%
